A word on the inhibition: it is the relative decrease from the control value, in per cent.

Molecules are shown by their SMILES. The whole screen tested about 290,000 compounds, of which about 27,000 (9.3%) were called active. Only a selection was taken, and actives are over-represented in it overall. Values without a mark were called inactive. No stated cut-off is given here; in the data, active means inhibition mostly above about 28% (no sharp cut-off); inactive means mostly below about 43%.

A short description of this test: A qHTS for Small Molecule Inhibitors of Shiga Toxin. Further: 0% is about no effect. The settings on record: Vero cells, Shiga toxin protein synthesis inhibition reporter; at 38.7 µM, stronger effect = higher value. On the technique in general: qHTS replaces the single test concentration by a dilution series.
Consider `COCCn1c(=NC(=O)c2ccccc2[N+](=O)[O-])sc2cc(S(C)(=O)=O)ccc21`, for which the inhibition is 21.4% (active). On to `COc1ccc(CNc2c(CO)cnc3c2cnn3C)cc1`, for which the inhibition was -11.4%. `O=C(NCC1CCCO1)c1ccc2ccccc2n1` (stereo unspecified): the inhibition is 69.8% (active). As to `O=c1cc(-c2ccc(O)cc2)oc2c([C@@H]3O[C@H](CO)[C@@H](O)[C@H](O)[C@H]3O)c(O)cc(O)c12`, the inhibition was 18.1%. Consider `COC(=O)c1ccc(NC(=O)CSc2nnc(CNc3ccc(OC)cc3)n2C)cc1`, for which the inhibition is 24.4%.

With `CC1(C)CC(=O)C/C(=N\NC(=O)c2cccs2)C1`, the inhibition was 18.8%. Take `CC(C)C(=O)Nc1ccc(C(=O)NNC(=O)c2cccs2)cc1`: the inhibition is 28.6%. For the compound `CCCCCOC(=O)NCCOC(=O)Nc1ccc(C(=O)OCC)cc1`, the inhibition is -13.5%. Consider `O=C(Cc1ccccc1Cl)N1CCN(c2ccccn2)CC1`, for which the inhibition is 7.93%.

As to `COc1cccc(/C=C(/CC(=O)Nc2ccc(N3CCOCC3)cc2)c2nc3ccccc3s2)c1`, the inhibition is 90.3% (active). As for `Cc1nn(C)c(C)c1C(C)NC(=O)c1ccc(OC2CCN(Cc3ccccn3)CC2)cc1` (stereo unspecified), the inhibition was 8.35%. Consider `Cc1cc(OC(C)C(=O)NC2CC(C)(C)NC(C)(C)C2)c2c(C)cc(=O)oc2c1` (stereo unspecified), for which the inhibition is -4.82%. As for `COc1ccc(NC(=O)c2ccco2)cc1NC(=O)c1ccc(C#N)cc1F`, the inhibition was -2.14%. Take `C=CCOC(=O)C(=C)C`: the inhibition was -5.85%. In the case of `CCc1ccc(S(=O)(=O)N/N=C\c2ccc([N+](=O)[O-])o2)cc1`, the inhibition was 9.6%. As to `O=C(CCN1C(=O)[C@@H]2Cc3ccccc3CN2C1=O)NCCc1ccccc1`, the inhibition is -8.8%. For the compound `C=CCc1cccc2cc(C(=O)OCC)c(=O)oc12`, the inhibition was 2.24%. As to `COC(=O)Cc1ccc(Oc2ncc(C(F)(F)F)cc2Cl)cc1`, the inhibition is 26.3%. For `O=C(CN1CCOC1=O)N1CCCC(Nc2ccc(F)c(F)c2)C1` (stereo unspecified), the inhibition is 13.5%.

As for `O=C(Cn1nnc(-c2ccccc2)n1)NCc1ccccc1`, the inhibition is -10.9%.

In the case of `CCN1/C(=C/C(=S)Nc2ccccc2)Sc2ccccc21`, the inhibition was 62.5% (active). Consider `Cc1ccc2nc(SCc3cn4c(C)cc(C)nc4n3)[nH]c2c1`, for which the inhibition was -3.11%.

`CCOC(=O)Nc1ccc(NC(=O)OCC)cc1`: the inhibition was 52.3% (active). Consider `Cc1cc(C(=O)Nc2c(C)n(C)n(-c3ccccc3)c2=O)cs1`, for which the inhibition was -6.98%.

As for `COc1cccc(CNC(=O)COc2cc(O)c3c(c2)OC(C)(C)CC3=O)c1`, the inhibition is 7.09%. With `Cn1c(CCc2ccccc2)nnc1SCC(N)=O`, the inhibition is -2.98%.

Regarding `O=C(O)C1CC=CC2CCN(C3CCCCC3)C(=O)C21` (stereo unspecified), the inhibition was -9.66%.

As to `O=C(Cc1cccs1)Nc1cccc(-c2nc3ccccc3[nH]2)c1`, the inhibition is 3.19%.

Take `CCCn1cc(S(=O)(=O)c2ccc(C)cc2)c(=O)c2cc(OCC)ccc21`: the inhibition is 3.51%. For `COc1ccc(-n2c(=O)[nH]c3cc(C(=O)NCCc4ccc(OC)c(OC)c4)ccc3c2=O)c(OC)c1` the value was 3.16%; for `CCCC(=O)N1CCN(c2nnc(-c3ccc(C)cc3)c3ccccc23)CC1`, -11.9%; for `Cc1cc2[nH]ncc2cc1NC(=S)NC(=O)c1ccccc1`, 34.9% (active). With `Cc1nn(CC2CC2)c(=O)n1N(C)c1ncc(C(F)(F)F)cc1Cl` the figure was -23.8%. As to `CCCCNC(=O)CCn1nc(-c2ccc(Cl)cc2)ccc1=O`, the inhibition was -6.39%. Take `O=C(Nc1nncs1)c1ccccc1NS(=O)(=O)c1cccs1`: the inhibition was -4.57%. For the compound `O=C(NCCCN1CCCCC1)C1CCCN(c2ncnc3c2nc2n3CCCCC2)C1` (stereo unspecified), the inhibition was 4.24%. With `Cc1ccc(C)c(NC(CC(=O)c2ccccc2)C(=O)OCC(=O)c2cccs2)c1` (stereo unspecified), the inhibition was -2.14%. Turning to `COc1cccc(CCNC(=O)c2cccc(NC(=O)C3=C(C)OCCS3)c2)c1`, the inhibition is -2.41%.

For `CCOC(=O)c1c(C)[nH]c(C)c1S(=O)(=O)NCCCc1ccco1`, the inhibition was -3.37%.

On to `COc1ccccc1NC(=O)C1CCN(C(=O)c2ccc(C(C)(C)C)cc2)CC1`, for which the inhibition was 18.1%.

For the compound `COc1ccc(N=Nc2ccc(O)c(P(=O)(c3ccccc3)c3ccccc3)c2)cc1`, the inhibition was -5.57%.

On to `Cc1nn(CC(=O)Nc2ccc3c(c2)nc(CN2CCCCC2)n3C)c(=O)c2ccccc12`, for which the inhibition is -8.7%. Turning to `O=C(N/N=C/c1ccc(O)cc1)/C(=C/c1ccc([N+](=O)[O-])cc1)NC(=O)c1ccccc1`, the inhibition is 3.28%. `COc1ccc(-c2ccc(CCC(=O)O)n2NC(=O)c2ccc(C(C)(C)C)cc2)cc1`: the inhibition is 21% (active). For the compound `O=C(Nc1ccc2c(c1)OCCO2)C(c1ccc(F)cc1)N1CCCCC1` (stereo unspecified), the inhibition is 5.25%. In the case of `Cc1cc(Nc2ccccc2)n(CCC#N)n1`, the inhibition was -1.92%.

Consider `COc1ccccc1-n1cnc2cc(C(=O)NCC3CCCO3)ccc21` (stereo unspecified), for which the inhibition is -4.06%. `COC(=O)CSc1ncnc2c1cnn2-c1ccc(C)cc1C`: the inhibition was -5.7%. In the case of `CN(C)c1ccc(C(CC(=O)O)C(=O)O)cc1` (stereo unspecified), the inhibition was 73.8% (active). Consider `C=CCCN(C(Cc1ccccc1)C(=O)OC)S(=O)(=O)c1cc(Br)ccc1Br` (stereo unspecified), for which the inhibition was 2.22%. For `C[N+](C)(C)CCNC(=O)c1cc[n+](Cc2ccccc2)c(/C=N/O)c1`, the inhibition is -12.2%. Take `C=CCSc1nc2ccccc2[nH]1`: the inhibition was 14.5%. As for `c1ccc(CCc2nc(-c3ccncc3)no2)cc1`, the inhibition was 60.1% (active). `CCCn1nnc2sc3c(c2c1=O)CCC(C)C3` (stereo unspecified): the inhibition was 90.4% (active). On to `O=C(Nc1nc(-c2ccc(-c3ccccc3)cc2)cs1)c1cnccn1`, for which the inhibition is 34.8% (active). For the compound `Cc1cccc(NC(=O)c2ccc3nsnc3c2)c1C`, the inhibition is 80% (active). Consider `CCc1nccn1CCC(=O)N1CCCC(N2CCN(c3ccccc3F)CC2)C1` (stereo unspecified), for which the inhibition is -3.27%.

Take `O=C(Cn1cnc([N+](=O)[O-])n1)NCCc1ccccc1`: the inhibition was 17.3% (active). For `O=C(N/N=C/c1sc(N2CCCCC2)nc1-c1cccs1)c1cccnc1` the value was -9.51%. Consider `Cc1cc(NC(=O)Nc2ccccc2)n(-c2ccccc2)n1`, for which the inhibition was 34.6%. For the compound `Cc1ccc(OCC(=O)Nc2ccc(-c3nc4ncccc4o3)cc2)cc1`, the inhibition is 2.45%.
